From PubChem BioAssay
Shown are actives, neighbours in structure and some others; about 2.8% of the full set was active somewhere.
HIF-2a block: HIF-2a reporter inhibitors, primary screen, luminescence, 786-0 RCC cells; AID 624352, 2012; inhibition, % at 18.8 µM; 360,000 compounds, 0.72% hits; 786-0 RCC cells HIF-2a reporter, luciferase luminescence, overnight;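 active means inhibition of the luminescence signal of 40% or more relative to plate controls, in a single-dose primary screen at 18.75 µM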
Shn3 inh set2: reduction of Shn3 3'UTR firefly luciferase signal, primary screen, Schnurri-3 inhibitor project, cell-based, Clone20 osteoblasts, set 2; inhibition, % at 12.5 µM; Clone20 osteoblast Shn3 3'UTR firefly luciferase, 24 h; 360,000 compounds, 0.52% hits;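 active means mean inhibition of at least 75% with every replicate also reaching 75%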;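 further: 0% = median of neutral control wells and 100% = pilot-screen positive control compound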
KKLEB cytotox: cytotoxicity in KKLEB CF airway cells, primary screen, cytotoxicity control for CF NF-kB inhibitor project, cell-based, uHTS, fluorescence assay plates | KKLEB CF airway cells viability, ATPlite luminescence, overnight; hits give low values; cells stimulated with P. aeruginosa culture filtrate | activity change (cytotoxicity), % at 5 µM | 360,000 compounds, 0.36% hits;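 active means corrected activity change at or below -50% at 5 µM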
MITF TRPM1 inh: inhibitors of MITF-dependent TRPM1 promoter reporter, primary screen, cell-based, SK-MEL-5, single point, luciferase | inhibition, % at 12.5 µM | 330,000 compounds, 0.83% hits | AID 488899, 2010 | SK-MEL-5 TRPM1 promoter luciferase, 24 h;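 active means mean inhibition across replicates of 60% or more, whatever share of single replicates reaches that level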
Peg3 prom inh: Peg3 promoter-driven luciferase inhibitors, primary screen, cell-based, HeLa, luciferase luminescence | HeLa PEG-Prom luciferase reporter, overnight | inhibition, % at 20 µM | 360,000 compounds, 1.7% hits | AID 588405, 2011;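 active means inhibition of at least 50% at 20 µM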
CF NFkB block: inhibitors of PAF-induced NF-kB signaling, primary screen, cell-based, GFP fluorescence, uHTS. KKLEB NF-kB-GFP reporter, GFP fluorescence overnight. inhibition, % at 5 µM. 360,000 compounds, 0.86% hits. AID 588850, 2011;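 active means at least 50% inhibition at 5 µM, scaled per plate between neutral and stimulator controls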;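 further: PAF is a Pseudomonas aeruginosa culture filtrate used as stimulus; plate controls were PAF-stimulated DMSO wells for no effect and unstimulated DMSO wells for full effect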
Mdm2 MdmX conf: retested Mdm2-MdmX interaction blockers, confirmation, cell-based, luminescence, single concentration, set 2; shares compounds with HIF-2a block; SaOS-2 split-luciferase Mdm2/MdmX complementation; inhibition, % at 8 µM; 740 compounds, 99% hits;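 active means mean inhibition of the luminescence signal across two replicates at or above 26 percent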
HIF-2a inh conf: HIF-2a reporter inhibitor retest, confirmation, luminescence, 786-0 RCC cells; shares compounds with HIF-2a block; HIF-2a luciferase reporter luminescence, overnight; inhibition, % at 18.8 µM; 1,800 compounds, 56% hits;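 active means mean inhibition across four replicates of at least 40 percent at the single tested concentration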
HIF-1a counter: HIF-1a luciferase reporter signal reduction – MiaPaCa-2 cells, single concentration, counter-screen for HIF-2a inhibitor project, confirmation; inhibition, % at 18.8 µM; 1,800 compounds, 72% hits; shares compounds with HIF-2a block; AID 651589, 2012; MiaPaCa-2 HIF-1a luciferase reporter, desferoxamine, overnight;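 active means mean inhibition of the reporter signal across four replicates at the single tested dose of 50% or more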
Starred values were filed as active, the others as inactive; nt = not tested or not shown.

SMILES	HIF-2a block	Shn3 inh set2	KKLEB cytotox	MITF TRPM1 inh	Peg3 prom inh	CF NFkB block	HIF-2a inh conf	HIF-1a counter	others
N#Cc1c(N)nc(Sc2ccc(Cl)cc2)c(C#N)c1-c1ccccc1Cl	47*	79	-16	37	52*	46	16	45
O=C(Nc1ccc(Br)cn1)c1ccc(COc2c(F)c(F)cc(F)c2F)o1	-14	-3	6	2	3	4	nt	nt
CCCCCCCCCCn1ccc(=N)cc1	37	75	-47	77*	46	40	nt	nt	Mdm2 MdmX conf=98*
Cc1c(Br)c([N+](=O)[O-])nn1CC(=O)N1CCN(C23CC4CC(CC(C4)C2)C3)CC1	10	2	7	-12	12	-9	nt	nt
O=C(Nc1cccc(C(=O)O)c1)/C(=C\c1ccc(F)cc1)NC(=O)c1ccco1	-1	-18	-1	-11	-15	16	nt	nt
Cc1ccc(-c2nc(NC(=O)c3nn(C)cc3[N+](=O)[O-])sc2C)cc1	93*	93*	-64*	85*	109*	89*	85*	105*	Mdm2 MdmX conf=103*
CC(C)(C)C(=O)N1CCN(c2ccc(NC(=O)c3ccc([N+](=O)[O-])o3)cc2)CC1	88*	93*	-4	81*	97*	56*	10	81*
O=C1C(=C(c2ccccc2)N2CCOCC2)Cc2ccccc21	91*	98*	-7	nt	108*	91*	98*	105*
Cc1ccsc1C(=O)N1CCCC(C)(C(=O)O)C1 (stereo not drawn)	5	-25	-12	nt	-2	-4	nt	nt
Cc1ccc(F)cc1C(=O)N1CCCCC1c1cc(C(=O)Nc2cccc(C#N)c2)no1 (stereo not drawn)	6	2	10	nt	22	-18	nt	nt
CC1=C(C(=O)OCc2ccc(C)cc2)C(c2ccc(O)c([N+](=O)[O-])c2)NC(=O)N1 (stereo not drawn)	6	7	8	-6	12	5	nt	nt
O=C(Nc1cc2ccccc2oc1=O)c1ccccc1	40*	22	-8	63*	54*	-28	68*	63*
COCCCNC(=O)/C(C#N)=C/c1cccc(NC(=O)c2ccccc2Cl)c1	21	-10	-21	0	6	24	nt	nt
Cn1cc([N+](=O)[O-])c(C(=O)Nc2ccn(C34CC5CC(CC(C5)C3)C4)n2)n1	49*	6	-2	15	7	28	60*	57*
CCc1ccccc1N(C(=O)CNC(=O)c1ccco1)C(C(=O)NC1CCCC1)c1cccnc1 (stereo not drawn)	14	-8	1	-1	-6	-3	nt	nt
S=c1[nH]nc(-c2ccccc2)n1/N=C/c1ccc(-c2ccccc2Cl)o1	0	13	19	6	12	7	nt	nt	Mdm2 MdmX conf=100*
COc1cc(/C=C/C(=O)c2c(O)ccc3c(C)cc(=O)oc23)ccc1O	29	-20	-28	2	44	4	nt	nt
CNc1cncc(-c2ccc(OCCCN(C)C)nc2)n1	-35	-4	4	nt	-24	6	nt	nt
COc1ccc2c(c1)c1ccc3c(c1n2C)C(=O)C=CC3=O	78*	96*	-4	92*	104*	-1	nt	nt	Mdm2 MdmX conf=102*
COc1ccc(OC)c(C(=O)/C=C/c2ccccc2C(F)(F)F)c1	74*	-3	-14	15	102*	-4	26	105*
CC(=O)Nc1cccc(-c2csc(Nc3ccccn3)n2)c1	-240	-43	12	-38	-203	-10	nt	nt
